# Values joined by “and” are separate entries in the source; they are usually repeats but may differ in a detail not shown here. Equal values may be shown once. Records with an inconclusive call do not appear. Where a call stands in place of a potency, no number is given. Active and inactive are the calls of the source. The call rests on the fitted dose curve.
# Experiments:
# [1] = Cytotoxicity counterscreen for inhibitors of SARS-CoV-2 cell entry (AID 1645845); further: nearly all actives have a fitted effect of over 50% in size
# Outline: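 Expi293F/hACE2 cells seeded overnight; cpd pin-transferred in DMSO, 1 h preincubation, + media, 48 h 37 C 5% CO2; ATPLite 1step luminescence; normalized to cells and no cells.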
# [2] = Primary qHTS to identify inhibitors of SARS-CoV-2 cell entry (AID 1645846); conditions: activity change, negative = inhibition: at 57.1 µM (top of the series) unless noted; further: nearly all actives have a fitted effect of over 45% in size
# Outline: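 HEK293 cells stably expressing human ACE2, pre-treated 1 h with compound, then infected with MLV particles pseudotyped with Wuhan-Hu-1 spike (C-terminal 19-aa truncation). Luciferase luminescence after 48 h at 37 °C, normalised to spike PP and bald PP.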
# Potency means the concentration at half of the fitted maximal effect.
SMILES,Potency [1],"activity change, negative = inhibition [2]",Potency [2],outcome [1]
NCCNCCNCCN,inactive,2.68%,–,–
CCCCCCCCCCCCCCCCCC(=O)OCC(O)CO (stereo not given),inactive,–,inactive,–
NS(=O)(=O)c1cc2c(cc1Cl)NC(C(Cl)Cl)NS2(=O)=O (stereo not given),inactive,-2.02% and -6.06%,–,–
CNC[C@H](O)[C@@H](O)[C@H](O)[C@H](O)CO,inactive,-19.7%,–,–
COc1cnc(NS(=O)(=O)c2ccc(N)cc2)nc1,inactive,–,inactive,–
COc1ccc(C2C(=O)c3ccccc3C2=O)cc1,inactive,–,inactive,–
O=C(O)Cc1cccc2ccccc12,inactive,–,inactive,–
Nc1ccc(S(=O)(=O)Nc2ccnn2-c2ccccc2)cc1,inactive,4.82% [at 27.1 µM],–,–
O=c1[nH]c(=O)n([C@H]2C[C@H](O)[C@@H](CO)O2)cc1F,inactive,-90.3% and -94.8%,–,–
S=P(N1CC1)(N1CC1)N1CC1,inactive,4.21%,–,–
CN[C@@H]1[C@@H](O)[C@@H](O[C@@H]2[C@H](O)[C@H](O[C@H]3OC(CN)=CC[C@H]3N)[C@@H](N)C[C@H]2N)OCC1(C)O (stereo not given in full),inactive,–,inactive,–
Cc1cccc(C)c1NC(=O)c1cc(S(N)(=O)=O)c(Cl)cc1O,inactive,-7.8%,–,–
Cc1ccccc1C(=O)N1CC/C(=N\OS(=O)(=O)O)c2ccc(Cl)cc21,inactive,–,inactive,–
O=C(OOC(=O)c1ccccc1)c1ccccc1,inactive,–,inactive,–
C[C@H]1C[C@@H]2[C@H]([C@@H](O)C[C@@]3(C)[C@H]2CC[C@]3(O)C(=O)CO)[C@@]2(C)C=CC(=O)C=C12,inactive,–,inactive,–
CC(C)(S)[C@@H](N)C(=O)O,–,2.83% [at 5.25 µM],–,inactive [at 5.25 µM]
Cc1cc2c(cc1S(N)(=O)=O)S(=O)(=O)CCC2,inactive,–,inactive,–
CCOC(=O)/C=C(C)/C=C/C=C(C)/C=C/c1c(C)cc(OC)c(C)c1C,inactive,-11.5%,–,–
CN(C)C(=O)Oc1ccc[n+](C)c1,inactive,–,inactive,–
N#Cc1ccc(C(c2ccc(C#N)cc2)n2cncn2)cc1,inactive,0.824% and -10.9%,–,–
Cc1ccc(-c2ncc(Cl)cc2-c2ccc(S(C)(=O)=O)cc2)cn1,inactive,–,inactive,–
CCOc1ccc(NC(=O)CC(C)O)cc1 (stereo not given),inactive,-25.9%,–,–
CC[N+](CC)(CCNC(=O)C(=O)NCC[N+](CC)(CC)Cc1ccccc1Cl)Cc1ccccc1Cl,inactive,–,inactive,–

SMILES,Potency [1],"activity change, negative = inhibition [2]",Potency [2],outcome [1]
NC(=O)c1cccnc1,inactive,-15.2%,–,–
CC(C)COC(=O)c1ccc(N)cc1,inactive,–,inactive,–
O=C(NCCO[N+](=O)[O-])c1cccnc1,inactive,–,inactive,–
CCCNC(C)C(=O)Nc1ccccc1C (stereo not given),inactive,–,inactive,–
NCCCCCC(=O)O,inactive,-19.8% and -25.5%,–,–
C[N+](C)(CCOc1ccccc1)Cc1cccs1,inactive,-23%,–,–
CCN1CCC[C@H]1CNC(=O)c1cc(S(N)(=O)=O)ccc1OC,inactive,–,inactive,–
COC(=O)C1=C(C)NC(C)=C(C(=O)OCCc2ccc(N3CCN(C(c4ccccc4)c4ccccc4)CC3)cc2)C1c1cccc([N+](=O)[O-])c1 (stereo not given),inactive,-16.7%,–,–
CC(=O)OC(C)OC(=O)C(C)c1ccc(-c2ccccc2)c(F)c1 (stereo not given),inactive,-21.2%,–,–
CC(=O)[C@@]1(O)CC[C@H]2[C@@H]3C[C@H](C)C4=CC(=O)C=C[C@]4(C)[C@@]3(F)[C@@H](O)C[C@@]21C,inactive,1.04%,–,–
CCN(CC)CCNC(=O)c1ccc(N)cc1,inactive,–,inactive,–
NS(=O)(=O)c1cc(C(=O)O)cc(N2CCCC2)c1Oc1ccccc1,inactive,–,inactive,–
O=C1CC[C@H](C(=O)N2CCCCC2)N1,inactive,2.86%,–,–
COc1ccnc(CS(=O)c2nc3ccc(OC(F)F)cc3[nH]2)c1OC (stereo not given),inactive,–,inactive,–
CCCCOC(=O)c1ccc(N)cc1,inactive,–,inactive,–
CN(C)c1ccc2nc3ccc(=[N+](C)C)cc-3sc2c1,7.08 µM (active),–,8.91 µM (active) and 7.08 µM (active),–
CC(O)(P(=O)(O)O)P(=O)(O)O,inactive,–,inactive,–
C=CC(N)CCC(=O)O (stereo not given),inactive,–,inactive,–
CC(=O)O[C@]1(C(C)=O)CC[C@H]2[C@@H]3C[C@H](C)C4=CC(=O)CC[C@]4(C)[C@H]3CC[C@@]21C,inactive,-11.3%,–,–
CC[N+](CC)(CC)CCOc1cccc(OCC[N+](CC)(CC)CC)c1OCC[N+](CC)(CC)CC,inactive,–,inactive,–
OC[C@@H](O)[C@@H](O[C@@H]1O[C@H](CO)[C@H](O)[C@H](O)[C@H]1O)[C@H](O)[C@@H](O)CO,inactive,–,inactive,–
Oc1cccc(O)c1,inactive,–,inactive,–

# From PubChem BioAssay (NCATS)
